# A488 autofl: qHTS Assay for Spectroscopic Profiling in A488 Spectral Region | compound autofluorescence, A488 spectral region, dye equivalency; Compound Type: qHTS ECL - MLSMR | max dye equivalency, M | actives 0.1% (n = 59,000) | AID 591, 2007
#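 Compounds pin-transferred into 100 mM Tris buffer, pH 8.0, incubated 15 min at room temperature, then imaged with 480 nm excitation/540 nm emission filters. Fluorescence converted to Alexa 488 dye-equivalent concentration via an on-plate six-point A488 standard curve.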
# Resorufin fluor: qHTS Assay for Spectroscopic Profiling in Resorufin Spectral Region; Compound fluorescence, resorufin region 547/598 nm, buffer; active compounds read high; max dye-equivalent concentration, M; actives 0.04% (n = 59,000); AID 588, 2007
#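 Compounds in 100 mM Tris buffer, pH 8.0, incubated 15 min at room temperature, then read with 547 nm excitation and 598 nm emission filters. Fluorescence was converted to dye-equivalent concentration using an on-plate six-point resorufin standard curve.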
# Fluorescein fluor: qHTS Assay for Spectroscopic Profiling in Fluorescein Spectral Region | actives 0.91% (n = 59,000) | Compound autofluorescence, 480/540 nm, fluorescein-equivalent; active compounds read high | max fluorescein-equivalent concentration, M; in the data active means max fluorescein-equivalent concentration above about 10 nM; inconclusive means between about 1.1 nM and that limit
#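 Values reflect compound autofluorescence, normalized to fluorescein on the same plate and reported at each tested concentration. Conditions: 100 mM Tris pH 8.0, room temperature, 15 min, excitation 480 nm, emission 540 nm.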
# Rhodamine autofl: qHTS Assay for Spectroscopic Profiling in Rhodamine Spectral Region | Rhodamine-region fluorescence, 547/598 nm, Tris buffer; active compounds read high | max dye-equivalent concentration, M | actives 0.05% (n = 59,000) | AID 594, 2007; in the data active means max dye-equivalent concentration above about 11 nM; inconclusive means between about 1.1 nM and that limit
#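 Intrinsic compound fluorescence, ex 547 / em 598 nm, CCD imager. Tris 100 mM pH 8.0; 15 min RT. Output = rhodamine dye-equivalent concentration at each compound concentration.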
# A647 fluor: qHTS Assay for Spectroscopic Profiling in A647 Spectral Region; Compound fluorescence, A647 channel (570/671 nm), Tris buffer; max dye-equivalent concentration, M; 59,000 tested, under 10 active; AID 592, 2007;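 further: values scaled relative to a standard on each plate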
#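 Compounds pinned into 100 mM Tris pH 8.0, 15 min at room temperature, then read with 570 nm excitation/671 nm emission filters. Fluorescence normalized to an on-plate six-point Alexa 647 standard curve, giving dye-equivalent concentration per compound concentration.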
# TexasRed autofl: qHTS Assay for Spectroscopic Profiling in Texas Red Spectral Region. Compound fluorescence, Texas Red channel, 547/618 nm; active compounds read high. actives 0.06% (n = 59,000). AID 587, 2007. max dye-equivalent concentration, M; in the data active means max dye-equivalent concentration above about 10 nM; inconclusive means between about 1.1 nM and that limit
#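 Texas Red-region profiling: compounds in 100 mM Tris pH 8.0 were read at 547/618 nm after 15 min at room temperature. Intensities were normalized against a six-point Texas Red standard series to give dye-equivalent concentration.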
# Numbers without * were called inactive; i = inactive; ? = inconclusive; ! = repeats disagree. Compounds with a hit are over-represented: about 0.96% of the library has one in this group of screens. Unless noted, how the calls were made is not given here.
SMILES,A488 autofl,Resorufin fluor,Fluorescein fluor,Rhodamine autofl,A647 fluor,TexasRed autofl
C[C@H](N[C@@H](C)COc1ccccc1)[C@H](O)c1ccc(O)cc1,i,i,?,i,3.3e-08,i
CC1=CC(=O)CC(C)(C)[C@@]1(O)/C=C\C(C)=C\C(=O)O,i,i,?,i,1.9e-08,i
CCOC(=O)CSC1=NC(=O)CS1,i,i,2e-08M*,i,1e-09,i
Cc1c(N=C2Nc3cccc4cccc2c34)c(=O)n(-c2ccccc2)n1C,?,i,1.5e-07M*,i,2.7e-09,i
Cc1nc2nc(-c3cccs3)cn2nc1C,?,i,6e-08M*,i,3.1e-09,i
CCN(CC)c1ccc2c(c1)OC(N)=C(C#N)C2c1cccnc1 (configuration not stated),?,i,4.8e-08M*,i,1.3e-08,i
CCOC(=O)N1CC=C2C(C#N)=C(N)C(C#N)(C#N)[C@H](c3ccc(OCC)c(OCC)c3)[C@H]2C1,i,i,i,i,1e-09,i
COc1cc(C2C3CN(C)CC=C3C(C#N)=C(N)C2(C#N)C#N)ccc1OC(C)C (configuration not stated),?,i,3.6e-08M*,i,8.6e-09,i
CC(=O)C1(C)OC(N)=C(C#N)C(c2ccccc2)C1(C#N)C#N (configuration not stated),i,i,1.1e-08M*,i,3.2e-09,i
O=C(c1ccc(Cl)cc1)C1C2C(=O)N(c3ccccc3)C(=O)C2C2CCCN21 (configuration not stated),?,i,5.2e-08M*,i,3.8e-08,i
C1=C(c2ccc(-c3ccccc3)cc2)Nc2ncnn2C1c1ccco1 (configuration not stated),?,i,1.4e-07M*,i,3.6e-09,i
Cc1csc(NC(=O)c2sc3nc(-c4cccs4)ccc3c2N)n1,i,i,1.4e-08M*,i,1e-09,i
CN1CC=C2C(C#N)=C(N)C(C#N)(C#N)C(Cc3ccccc3)C2C1 (configuration not stated),?,i,3.7e-08M*,i,2e-09,?
CN1CC=C2C(C#N)=C(N)C(C#N)(C#N)C(c3cccc(Cl)c3Cl)C2C1 (configuration not stated),?,i,3.9e-08M*,i,1.1e-09,?
CC(C)[C@@H]1O[C@H](/C=C\c2ccccc2)OCC1(C)C,i,i,?,i,3.4e-08,i
NS(=O)(=O)c1cc2c(cc1Cl)N[C@@H](CC1CCCC1)NS2(=O)=O,i,i,i,i,1e-09,i
CCCn1c(=NC(=O)c2ccco2)c(C(=O)OCC)cc2c(=O)n3ccccc3nc21,i,i,i,i,1e-09,i
C[C@H](O)[C@H](O)[C@@H]1CNc2nc(N)[nH]c(=O)c2N1,i,i,?,i,8.1e-09,i
C[C@H](O)C(=O)C1=Nc2c(nc(N)[nH]c2=O)NC1,?,i,4e-08M*,i,9.6e-09,?
CC(C)OC(=O)CC(=O)c1sc2nc3c(cc2c1N)CN(C)CC3,?,i,1.9e-07M*,i,2.6e-08,i
C=C1CC[C@H]2C(C)(C)[C@H](O)CC[C@]2(C)[C@@H]1COc1ccc2ccc(=O)oc2c1,i,i,i,i,2.6e-09,i
CCOc1ccc(C2C=C(c3ccc(F)cc3)Nc3ncnn32)cc1 (configuration not stated),i,i,?,i,4.8e-09,?
C=C1CC[C@@H]2[C@](C)(CC[C@@H](O)[C@]2(C)CO)[C@@H]1C/C=C1/C(=O)OC[C@H]1O,i,i,i,i,3e-09,i
O=C(Cn1cc(C(=O)COc2ccccc2)c2ccccc21)NCc1ccco1,i,i,1.5e-08M*,i,1.1e-08,i
NCC[C@H]1CCC[C@H](CCN)N1,i,i,?,i,1e-09,i
SMILES,A488 autofl,Resorufin fluor,Fluorescein fluor,Rhodamine autofl,A647 fluor,TexasRed autofl
CCCC[C@]1(C2CCCC2)Cc2cc(OCC(=O)O)c(Cl)c(Cl)c2C1=O,i,i,?,i,2.3e-08,i
N#CCCn1c(=O)c(-c2cccs2)nc2cnc(Nc3ccccc3)nc21,i,i,?,i,1e-09,i
CN(C)CCCNC(=O)c1ccc(-c2ccccc2)cc1,i,i,?,i,3.9e-08,i
COc1ccc(C(=O)N2CCC3(CCN(C(=O)Nc4cccc(C#N)c4)CC3)CC2)cc1,i,i,i,i,2.9e-09,i
Cn1ccnc1Sc1nc2ccccc2nc1NS(=O)(=O)c1ccccc1,i,i,1.1e-08M*,i,1e-09,i
C[C@H](O)[C@H](O)[C@@H](O)c1cnc2nc(N)[nH]c(=O)c2n1,i,i,i,i,1e-09,i
Cn1c(=O)[nH]c2cc(Cl)cnc21,i,i,1.8e-08M*,i,9e-08,i
O=C(NC1CCCC1)c1cnn2c(C(F)(F)F)cc(-c3ccc4c(c3)OCO4)nc12,?,i,4.6e-08M*,i,1e-09,i
CN(C)c1ccc(-c2cncnc2Nc2ccc(F)cc2)cc1,i,i,i,i,1e-09,i
N[C@@H](CSCc1ccccc1)C(=O)O,i,i,i,i,2.3e-09,i
C=C1C[C@@]23C[C@]1(O)CC[C@@H]2[C@]12C=C[C@@H](O)[C@@](C)(C(=O)O1)[C@@H]2[C@@H]3C(=O)O,i,i,i,i,2.7e-08,i
O=C(c1[nH]o[n+](=O)c1C(=O)c1csc2ccccc12)c1csc2ccccc12,i,i,i,i,1e-09,i
CCOc1cccc(C2C(C(=O)c3ccc(C)o3)=C(O)C(=O)N2c2nccs2)c1 (configuration not stated),?,i,4.3e-08M*,i,1e-09,i
Cc1cccc(S(=O)(=O)c2c(N)n(Cc3ccco3)c3nc4ccccc4nc23)c1,i,i,1.7e-08M*,i,1.5e-08,i
O=C(COC(=O)c1cnccn1)Nc1ccc(Cl)cc1,i,i,1.1e-08M*,i,3.2e-09,i
CCOC(=O)c1sc(N)c(C#N)c1COC(=O)CNC(=O)c1ccccc1,i,i,3e-08M*,i,9.1e-09,i
COc1ccc(N=c2oc3cc(O)ccc3cc2C(=O)NCC2CCCO2)cc1 (configuration not stated),i,i,i,i,1.4e-09,i
CCN1C(=O)c2cccc3c(S(=O)(=O)Nc4ncccc4C)ccc1c23,i,i,?,i,2.5e-08,i
CC(C)(C)OC(=O)N1CC=C2C(C#N)=C(N)C(C#N)(C#N)C(c3cccs3)C2C1 (configuration not stated),i,i,1.8e-08M*,i,4.1e-08,i
CC(C)(C)c1cc(/C=C(\C#N)C(N)=S)cc(C(C)(C)C)c1O,i,i,2.8e-08M*,i,7.9e-09,i

# High-throughput results (PubChem)
